The target of assay [1] is Arylsulfatase A (Homo sapiens) (UniProt P15289). Nature of the assay: qHTS screen for enhancers of Arylsulfatase A (ASA1): LOPAC Validation Assay (AID 720538). Further: potency means the concentration at half of the fitted maximal effect. The method, boiled down:
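SV40-transformed fibroblasts from an MLD patient (ASA-I179S) were treated with compound for 48 h at 37 C. They were then lysed with 0.5 mM pNCS substrate (final) for 14 h at room temperature and stopped with NaOH; signal read by fluorescence (Ex 525/Em 598 nm), with increase denoting enhanced activity.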
For orientation: In qHTS, concentration-response curves come from the screen itself.

Assay [2] in a line: qHTS for compounds that reverse cellular toxicity of Amyloid beta (A-beta) peptide in yeast: LOPAC Validation Assay (AID 720559). Put shortly: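 Yeast expressing toxic A-beta grown with pinned compounds at 30 C for 48 hr. Growth measured as absorbance at 600 nm; data normalized to DMSO and to an equimolar FeCl3/clioquinol mixture as positive control.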
Assay [3] is described as follows: qHTS for Activators of Parkin Expression: LOPAC Validation Assay (NLuc Reporter) (AID 720572). Put shortly: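 Compound effects on Parkin promoter activity were measured as NanoLuc luminescence after 24 h at 37 C. The neuronal reporter line also carried FLuc, which was read first. LOPAC compounds were tested at 7 concentrations, with normalization to DMSO (0%) and positive control (100%).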

A short description of assay [4]: qHTS for Activators of Parkin Expression: LOPAC Validation Assay (FLuc Reporter) (AID 720573). The method, boiled down: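 Neuronal cell line stably expressing FLuc/NLuc coincidence reporter under the Parkin promoter, 1,500 cells/well, dosed 24 h after seeding in 7-point series for 24 h at 37 C. FLuc luminescence read; normalized to DMSO and positive control (100%).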

Assay [5] has as its target Tyrosine-protein kinase Yes (Homo sapiens) (UniProt P07947). In words: qHTS for small molecule inhibitors of Yes1 kinase: Primary Screen (AID 686947). Further: nearly all actives have a fitted effect of over 60% in size. Further: potency means the concentration at half of the fitted maximal effect. Put shortly: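 ADP-Glo luminescence reports ADP formed by 4 nM Yes1 phosphorylating poly(E4Y) (0.3 mg/mL) with 0.1 mM ATP for 60 min at room temperature, following 20 min compound preincubation; normalised between DMSO wells with and without enzyme.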

Assay [6] in a line: qHTS for small molecule inhibitors of Yes1 kinase: Counter Assay (AID 686950).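 Further: no kinase present so only ADP-Glo detection of a fixed ADP amount is tested; luminescence from ADP-Glo reporting ADP in a fixed ATP and ADP mixture; series mostly up to about 77 µM.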 The method, boiled down: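 ADP-Glo luminescence read after a 60 min room-temperature incubation of compound with an ATP/ADP mix (0.08 mM/0.02 mM) and no kinase, following a 20 min compound preincubation. Signal scaled between ATP+ADP (max) and 0.1 mM ATP-only (min) wells; Tris pH 7.5, Mg2+, DTT.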

Assay [7] addresses Hexokinase-4 (Homo sapiens) + Glucokinase regulatory protein (Homo sapiens) (UniProt P35557+Q14397). Nature of the assay: qHTS assay for inhibitors of recombinant human GCK-GKRP interaction: Diaphorase-coupled assay (AID 743205). The method, boiled down:
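Compounds pre-incubated 20 min with substrate, then 10 nM GST-GCK with 10 nM FLAG-GKRP added. GCK activity coupled via G6PDH and diaphorase to resorufin (5 mM glucose, 0.4 mM ATP, 0.15 mM NADP+, pH 7.6), read kinetically over 30 minutes at Ex 525/Em 590 nm.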

Potency and outcome data for 43 compounds are collected here from PubChem BioAssay (NCATS).

Values without a mark were called inactive. Results filed as inconclusive are left out. Activity calls are given as the source filed them. The call rests on the fitted dose curve; in most records, active means well fitted curve in the direction sought with a large enough effect; inconclusive means small, poorly fitted or top-dose-only effect, or another doubt; inactive means no such curve, though single readings can be large; an effect the other way counts as inactive or inconclusive.

Chain of Tyrosine-protein kinase Yes (Homo sapiens) (P07947 whole entry, looked up): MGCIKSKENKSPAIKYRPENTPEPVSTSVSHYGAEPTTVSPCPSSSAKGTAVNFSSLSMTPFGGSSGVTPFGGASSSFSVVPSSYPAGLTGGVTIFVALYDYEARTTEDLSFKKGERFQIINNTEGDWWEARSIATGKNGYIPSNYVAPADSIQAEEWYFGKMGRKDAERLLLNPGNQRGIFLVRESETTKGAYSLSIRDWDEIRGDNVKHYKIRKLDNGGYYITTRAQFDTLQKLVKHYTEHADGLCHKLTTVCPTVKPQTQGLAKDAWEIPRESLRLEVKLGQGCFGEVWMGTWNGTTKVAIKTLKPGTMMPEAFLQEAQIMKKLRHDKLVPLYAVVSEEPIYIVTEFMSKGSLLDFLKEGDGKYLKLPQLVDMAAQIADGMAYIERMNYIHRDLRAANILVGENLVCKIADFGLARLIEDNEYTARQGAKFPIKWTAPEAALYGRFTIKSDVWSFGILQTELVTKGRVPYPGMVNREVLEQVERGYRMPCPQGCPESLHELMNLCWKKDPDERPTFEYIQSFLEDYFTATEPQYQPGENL
Chain of Hexokinase-4 (Homo sapiens) + Glucokinase regulatory protein (Homo sapiens) (P35557 whole entry, looked up): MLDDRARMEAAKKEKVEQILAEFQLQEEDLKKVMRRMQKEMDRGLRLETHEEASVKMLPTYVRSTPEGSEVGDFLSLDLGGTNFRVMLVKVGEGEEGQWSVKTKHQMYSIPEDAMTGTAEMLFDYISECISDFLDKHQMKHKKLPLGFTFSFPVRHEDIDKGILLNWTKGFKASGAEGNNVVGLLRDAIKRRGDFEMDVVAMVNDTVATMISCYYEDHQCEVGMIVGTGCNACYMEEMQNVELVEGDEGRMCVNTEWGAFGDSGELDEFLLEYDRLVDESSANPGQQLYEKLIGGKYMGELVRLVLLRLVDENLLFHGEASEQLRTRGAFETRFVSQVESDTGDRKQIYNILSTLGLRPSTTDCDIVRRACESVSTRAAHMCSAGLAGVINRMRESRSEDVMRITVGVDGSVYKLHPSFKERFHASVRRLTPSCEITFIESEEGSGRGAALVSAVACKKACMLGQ
Chain of Hexokinase-4 (Homo sapiens) + Glucokinase regulatory protein (Homo sapiens) (Q14397 whole entry, looked up): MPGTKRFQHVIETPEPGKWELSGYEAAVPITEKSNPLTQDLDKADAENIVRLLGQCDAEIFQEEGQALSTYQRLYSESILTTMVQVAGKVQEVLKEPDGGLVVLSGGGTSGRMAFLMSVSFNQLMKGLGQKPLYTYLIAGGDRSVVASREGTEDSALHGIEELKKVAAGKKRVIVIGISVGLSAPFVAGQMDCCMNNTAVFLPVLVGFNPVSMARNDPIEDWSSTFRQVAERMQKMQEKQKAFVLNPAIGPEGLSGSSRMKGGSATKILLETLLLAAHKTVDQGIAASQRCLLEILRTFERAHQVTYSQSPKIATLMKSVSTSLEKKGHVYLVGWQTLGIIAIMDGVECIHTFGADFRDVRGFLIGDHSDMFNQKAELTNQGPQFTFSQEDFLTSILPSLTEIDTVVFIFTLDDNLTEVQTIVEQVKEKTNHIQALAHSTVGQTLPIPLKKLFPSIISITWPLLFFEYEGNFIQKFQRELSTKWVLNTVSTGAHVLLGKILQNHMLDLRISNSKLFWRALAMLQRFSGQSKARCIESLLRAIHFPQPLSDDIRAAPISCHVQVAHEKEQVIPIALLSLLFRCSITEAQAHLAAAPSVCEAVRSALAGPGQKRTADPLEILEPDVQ
Chain of Arylsulfatase A (Homo sapiens) (P15289 whole entry, looked up): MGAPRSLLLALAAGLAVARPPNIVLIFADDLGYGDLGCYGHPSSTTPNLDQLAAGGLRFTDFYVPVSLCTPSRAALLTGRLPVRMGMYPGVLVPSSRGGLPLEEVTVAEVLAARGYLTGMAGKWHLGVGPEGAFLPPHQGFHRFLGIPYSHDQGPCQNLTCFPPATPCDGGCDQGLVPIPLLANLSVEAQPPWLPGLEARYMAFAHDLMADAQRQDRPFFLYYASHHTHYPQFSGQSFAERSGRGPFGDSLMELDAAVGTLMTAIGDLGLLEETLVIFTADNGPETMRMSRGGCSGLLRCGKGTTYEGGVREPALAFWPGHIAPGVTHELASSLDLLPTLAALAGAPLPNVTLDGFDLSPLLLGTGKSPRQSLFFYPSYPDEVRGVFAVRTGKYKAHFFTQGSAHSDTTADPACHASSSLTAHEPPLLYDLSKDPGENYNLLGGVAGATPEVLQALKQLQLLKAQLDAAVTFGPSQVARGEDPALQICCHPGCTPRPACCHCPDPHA

Turning to `Clc1ccccc1C(c1ccccc1)(c1ccccc1)n1ccnc1`, the Potency result in assay [1] and in assay [4] was “inactive” throughout. In addition, the result in assay [2] and in assay [3] was inactive.
With `CN(C)C(=N)N=C(N)N`, in assay [5], the Potency result is “inactive”. Also, in assay [6], the compound was called inactive.
On to `COc1cc2nc(N3CCN(C(=O)c4ccco4)CC3)nc(N)c2cc1OC`, for which the Potency result in assay [1] and in assay [4] was “inactive” each time. For the same compound, the outcome in assay [2] and in assay [3] was inactive.
`Clc1ccc2c(c1)C(N1CCNCC1)=Nc1ccccc1O2`: the Potency result in assay [1] and in assay [4] was “inactive” throughout. In addition, the result in assay [2] and in assay [3] was inactive.
As for `Cn1ccc2cc3c(cc21)CCN3C(=O)Nc1cccnc1`, the Potency entry in assay [5] and in assay [7] was “inactive” in each case. The call in assay [6], in assay [2] and in assay [3] was inactive.
As for `NCCc1cnc[nH]1`, the Potency entry in assay [1] and in assay [4] was “inactive” in each case. Moreover, the outcome in assay [2] and in assay [3] was inactive.
For the compound `O=c1c(O)c(-c2ccc(O)c(O)c2)oc2cc(O)cc(O)c12`, the call in assay [6] and in assay [2] was inactive.
Take `O=C1c2c(O)ccc(O)c2C(=O)c2c(NCCNCCO)ccc(NCCNCCO)c21`: the Potency was 34.5 µM (active) in assay [5] and 23.9 µM (active) in assay [1]. Moreover, the compound was called inactive in assay [6], in assay [2] and in assay [3]. In addition, the Potency result in assay [4] and in assay [7] was “inactive” each time.
As for `CC[C@@]1(O)C(=O)OCc2c1cc1n(c2=O)Cc2cc3c(CN(C)C)c(O)ccc3nc2-1`, the call in assay [6] was inactive.
`Nc1nc2c(ncn2COC(CO)CO)c(=O)[nH]1`: the Potency entry in assay [1] and in assay [4] was “inactive” in each case. Moreover, the call in assay [2] and in assay [3] was inactive.
Consider `CN1CCC(=C2c3ccccc3CC(=O)c3sccc32)CC1`, for which the call in assay [2] and in assay [3] was inactive. For the same compound, the Potency result in assay [4] and in assay [7] was “inactive” each time.
As for `CN1CCN2c3ccccc3Cc3ccccc3C2C1` (stereo not given), the result in assay [2] and in assay [3] was inactive. Further, in assay [4], the Potency entry was “inactive”.
In the case of `Nc1nnc(-c2cccc(Cl)c2Cl)c(N)n1`, the Potency entry in assay [1], in assay [4] and in assay [7] was “inactive” in each case. Also, the outcome in assay [2] and in assay [3] was inactive.
For `CN(C)CCC=C1c2ccccc2C=Cc2ccccc21`, the Potency entry in assay [1], in assay [4] and in assay [7] was “inactive” each time. Also, the result in assay [2] and in assay [3] was inactive.
For the compound `CC[N+](CC)(CC)CCOc1cccc(OCC[N+](CC)(CC)CC)c1OCC[N+](CC)(CC)CC`, the compound was classed as inactive in assay [2] and in assay [3]. Also, the Potency entry in assay [4] was “inactive”.
As to `NC12CC3CC(CC(C3)C1)C2`, the Potency entry in assay [1], in assay [4] and in assay [7] was “inactive” throughout. The compound was classed as inactive in assay [2] and in assay [3].
In the case of `COc1ccc(C2CNC(=O)C2)cc1OC1CCCC1` (stereo not given), the call in assay [2] and in assay [3] was inactive. The Potency entry in assay [4] was “inactive”.
As to `CN1C2CCC1CC(OC(=O)C(CO)c1ccccc1)C2` (stereo not given), the outcome in assay [2] and in assay [3] was inactive. Moreover, in assay [4], the Potency entry was “inactive”.
Consider `COc1ccccc1OCCNCC(O)COc1cccc2[nH]c3ccccc3c12` (stereo not given), for which the call in assay [2] and in assay [3] was inactive. In addition, the Potency result in assay [4] was “inactive”.
Consider `Cc1ccccc1N1C(=O)c2cc(S(N)(=O)=O)c(Cl)cc2NC1C` (stereo not given), for which the Potency result in assay [1], in assay [4] and in assay [7] was “inactive” throughout. In addition, the result in assay [2] and in assay [3] was inactive.
With `CC1COc2c(N3CCN(C)CC3)c(F)cc3c(=O)c(C(=O)O)cn1c23` (stereo not given), the Potency entry in assay [1], in assay [4] and in assay [7] was “inactive” each time. Further, the call in assay [2] and in assay [3] was inactive.
Consider `CS(=O)(=O)Nc1ccc([N+](=O)[O-])cc1Oc1ccccc1`, for which the Potency entry in assay [1], in assay [4] and in assay [7] was “inactive” in each case. The result in assay [2] and in assay [3] was inactive.
Regarding `OCCN1CCN(CCCN2c3ccccc3Sc3ccc(C(F)(F)F)cc32)CC1`, the compound was called inactive in assay [2] and in assay [3]. Besides, the Potency result in assay [4] is “inactive”.
On to `CCOC(=O)Nc1ccc(NCc2ccc(F)cc2)nc1N`, for which the outcome in assay [2] and in assay [3] was inactive. Besides, the Potency entry in assay [4] was “inactive”.
For the compound `CN1C(C(=O)Nc2ccccn2)=C(O)c2ccccc2S1(=O)=O`, the Potency entry in assay [1], in assay [4] and in assay [7] was “inactive” each time. In assay [2], the compound was called inactive.
As to `CN(C)c1nc(N(C)C)nc(N(C)C)n1`, the Potency result in assay [1], in assay [4] and in assay [7] was “inactive” each time. Besides, the call in assay [2] and in assay [3] was inactive.
As for `CN1CCN(CCCN2c3ccccc3Sc3ccc(Cl)cc32)CC1`, the Potency entry in assay [1], in assay [4] and in assay [7] was “inactive” throughout. The result in assay [2] and in assay [3] was inactive.
Consider `CN1CCC(=C2c3ccccc3C=Cc3ccccc32)CC1`, for which the Potency result in assay [1], in assay [4] and in assay [7] was “inactive” throughout. The compound was classed as inactive in assay [2] and in assay [3].
Consider `CCOC(=O)c1ncn2c1CN(C)C(=O)c1cc(F)ccc1-2`, for which the compound was called inactive in assay [2] and in assay [3]. Moreover, the Potency result in assay [4] was “inactive”.
On to `CC(C)NCC(O)COc1ccc(CCOCC2CC2)cc1` (stereo not given), for which the compound was classed as inactive in assay [2] and in assay [3]. The Potency entry in assay [4] and in assay [7] was “inactive” throughout.
Consider `C[C@H]1c2cccc(O)c2C(O)=C2C(=O)[C@]3(O)C(O)=C(C(N)=O)C(=O)[C@@H](N(C)C)[C@@H]3[C@@H](O)[C@@H]21`, for which the Potency result in assay [1], in assay [4] and in assay [7] was “inactive” throughout. For the same compound, the outcome in assay [2] and in assay [3] was inactive.
Take `CCC1(C)CC(=O)NC1=O` (stereo not given): the call in assay [2] and in assay [3] was inactive. Also, in assay [4], the Potency result was “inactive”.
In the case of `O=C(C1CCCCC1)N1CC(=O)N2CCc3ccccc3C2C1` (stereo not given), the call in assay [2] was inactive.
With `O=C1N(c2ccccc2)c2ccccc2C1(Cc1ccncc1)Cc1ccncc1`, the Potency result in assay [1], in assay [4] and in assay [7] was “inactive” each time. Also, the compound was called inactive in assay [2] and in assay [3].
Turning to `COc1ccccc1OCC(O)CN1CCN(CC(=O)Nc2c(C)cccc2C)CC1` (stereo not given), the compound was classed as inactive in assay [2] and in assay [3]. For the same compound, the Potency entry in assay [4] is “inactive”.
In the case of `CC12CC3CC(C)(C1)CC(N)(C3)C2`, the Potency entry in assay [1], in assay [4] and in assay [7] was “inactive” throughout. The outcome in assay [2] and in assay [3] was inactive.
With `Clc1ccc2nsnc2c1NC1=NCCN1`, the result in assay [2] and in assay [3] was inactive. Moreover, the Potency result in assay [4] and in assay [7] was “inactive” throughout.
For `CN(C)CCCN1c2ccccc2CCc2ccc(Cl)cc21`, the Potency entry in assay [1], in assay [4] and in assay [7] was “inactive” in each case. The result in assay [2] and in assay [3] was inactive.
`NC(=O)OCC(COC(N)=O)c1ccccc1`: the Potency result in assay [1], in assay [4] and in assay [7] was “inactive” throughout. Also, the compound was called inactive in assay [2] and in assay [3].
On to `CN(C)C(=O)C(CCN1CCC(O)(c2ccc(Cl)cc2)CC1)(c1ccccc1)c1ccccc1`, for which the outcome in assay [2] and in assay [3] was inactive. Further, the Potency result in assay [4] is “inactive”.
As to `Cc1cc(C(C)(C)C)c(O)c(C)c1CC1=NCCN1`, the Potency result in assay [1], in assay [4] and in assay [7] was “inactive” each time. In addition, the compound was classed as inactive in assay [2] and in assay [3].
`CCCCc1oc2ccccc2c1C(=O)c1cc(I)c(OCCN(CC)CC)c(I)c1`: the compound was called inactive in assay [2] and in assay [3]. Moreover, the Potency entry in assay [4] and in assay [7] was “inactive” throughout.
In the case of `O=C(c1ccc(F)cc1)C1CCN(CCn2c(=O)[nH]c3ccccc3c2=O)CC1`, the compound was called inactive in assay [2] and in assay [3]. In addition, the Potency result in assay [4] and in assay [7] was “inactive” each time.
